This is one part of a sample in which hits are shown more often than they occur.
Pf Dd2 growth – qHTS Primary assay for Inhibitors of Plasmodium falciparum Dd2 growth in vitro. actives 4.3% (n = 120,000). AID 1347417, 2020. Potency, µM (top dose mostly 28.9 µM), hits mostly inhibitors. P. falciparum Dd2 growth, SYBR Green, 72 h; active = well fitted inhibition curve with a large enough effect; also: nearly all actives have a fitted effect of over 65% in size
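Readout: SYBR Green fluorescence, 485 nm excitation, 535 nm emission, after ~16 h lysis at 37C. Before that, Dd2-infected red cells (2.5% hematocrit) grew 72 h with compound, 29 uM top final concentration.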
A number is an active result; i = inactive; [ ] = remark or other dose.

SMILES | Pf Dd2 growth
COc1ccc(NC(=O)c2ccco2)cc1NC(=O)c1c(OC)cccc1OC | i
Cc1ccc(C(=O)N2C[C@@H](F)C[C@H]2C(=O)N2CCCCC2)cc1F | i
O=C(c1cnc2c(c1)N([S+](=O)([O-])c1cccnc1)CCC2)N1CCC[C@@H]1c1ccc(F)cc1 | i
Cc1cc(C(=O)NCC2Cn3cccc3C(=O)N2Cc2ccccc2)n(C)n1 (stereo unspecified) | i
Fc1ccccc1N1CCN(Cc2nnc(-c3ccc4c(c3)OCO4)o2)CC1 | i[0.594 µM]
CCN(Cc1cnn(CC)c1)C(=O)C1COc2ccccc2C1 (stereo unspecified) | i
Cc1ccc(Cl)cc1N1CCN(S(=O)(=O)c2cc(Br)cc3c2N(C(=O)C2CC2)CC3)CC1 | i
COc1cc(OC)cc(C2NC(=O)NC(C)=C2C(=O)N2CCNC(=O)C2)c1 (stereo unspecified) | i
CCOC(=O)c1cnn(-c2ccc(OC)cc2)c1C1CCN(C(=O)OC(C)(C)C)CC1 | 7.94µM
CCn1ccc(C(=O)N2CCCC(c3noc(COc4ccccc4F)n3)C2)n1 (stereo unspecified) | i
Cc1ccc(C)c(CN2CCC3(CCC(=O)N(CCc4ccncc4)C3)CC2)c1 | i
CN1CCC2(C1)CN(Cc1ccccc1)c1ccc(C(=O)NCC3CC3)cc12 (stereo unspecified) | i
COc1ccc2c(CNC3CCCCCC3)c(C(=O)O)n(Cc3ccc(C)cc3)c2c1 | 8.9µM
CC1CCC2(CC1)NC(=O)N(CC(=O)NC(C)c1ccccc1)C2=O (stereo unspecified) | i
CN1C[C@H]2CN(Cc3cn(C)c4ccccc34)CCN2C1=O | i
O=C(N[C@H](C1CCNCC1)C1CC(O)C1)c1cccc(=O)[nH]1 (stereo partly specified) | i
COc1ccc(CN2CCC[C@H]2c2nc(-c3ccnc(N4CCOCC4)c3)no2)cc1 | i
CN(C)C[C@H]1C[C@H](CO)CN(C(=O)c2cccc(CCC(C)(C)O)c2)C1 | i
Cn1cnnc1CC1CCCN(C(=O)c2ccccc2)C1 (stereo unspecified) | i
COc1cccc(-c2ccc(NC(=O)C3CCCN3Cc3cnn(C)c3)cc2)c1 (stereo unspecified) | i
N[C@H]1CN(S(=O)(=O)c2ccc(OC(F)F)cc2)C[C@@H]1C1CC1 | 5.62µM
O=C1COCC2(CN1Cc1ccc(F)cc1Cl)CN(c1ccc(C(F)(F)F)cn1)C2 | i
COc1cccc(-c2cc(-c3nc(C4CC(=O)N(C5CCCCC5)C4)no3)[nH]n2)c1 (stereo unspecified) | 5.01µM
COc1ccc(OC)c(NC(=O)CC2CCCN(c3cnn(C)c(=O)c3)C2)c1 (stereo unspecified) | i
COc1cccc(N2C(=O)NC(=NC3CCCC3)C23CCN(CC2CC2)C3)c1 (stereo unspecified) | i
SMILES | Pf Dd2 growth
Cc1nn(-c2ccc(C(C)C)cc2)c(C)c1[C@@H]1C=C[C@@H](NCc2cccc(Cl)c2)C1 | i
CC(C)(C)OC(=O)N1CCC(c2c(C(=O)NCCc3ccccc3)cnn2-c2ccc(F)cc2)CC1 | 11µM
Cc1ccc(-n2c(SCC(=O)Nc3ccc4c(c3)OCO4)nc3c([nH]c4ccccc43)c2=O)cc1 | 10µM
CN(C)CCC(=O)N1Cc2ccccc2CC2(CCCN(CC3CCOCC3)C2)C1 (stereo unspecified) | i
O=C(Nc1ccc2nc(SCC(=O)N3CCOCC3)sc2c1)c1cccc(Br)c1 | i
COc1cccc(CCC(=O)N2CCCC(Nc3ccc(F)cc3)C2)c1 (stereo unspecified) | i
CN1C(=O)CS(=O)(=O)C12CCN(C(=O)c1ccc(F)c(F)c1)CC2 | i
COc1ccc(-c2noc(-c3nc(-c4ccccc4OC)no3)n2)cc1OC | i
COC(=O)[C@@H]1Cc2c([nH]c3ccccc23)[C@H]2C[C@H](NC[C@H]3CCCO3)C[C@@H](c3ccccc3F)N21 | i
CCCc1ccc(C(=O)N2C[C@@H](CN(C)C)[C@@H](CO)C2)cc1 | i
O=C(Nc1cc(F)cc(F)c1)N1CCCC2(C1)Nc1cccnc1NC2=NC1CCCC1 (stereo unspecified) | i[5.79 µM]
CN1Cc2ccc(N3CCOCC3)nc2C(C)(C(=O)NCCCn2ccnc2)C1 (stereo unspecified) | i
COc1ccc2c(c1)-c1nc(NC(=O)c3ccccc3F)sc1CC2 | i
CN1CC2(CCN(C(=O)c3cccnc3N(C)C3CCCCC3)CC2)OC1=O | i
COc1ccc(C2(C(=O)N3CCC(n4cc(-c5nc(C)no5)nn4)CC3)CC2)cc1 | 3.2µM
CCOCCCNC(=O)N1CCOc2ccc(CN(CC)CC)cc2C1 | i
O=C(c1ccco1)N1CC(Oc2ccccc2-c2nc(-c3ccccc3)no2)C1 | 4µM
COc1ccc(CN2C(=O)c3oc4ccccc4c(=O)c3C2c2ccc(O)c(OC)c2)cc1 (stereo unspecified) | i
CCNC(=O)C1CCN(C(=O)N2CC3CC(C2)[C@H]2CCCC(=O)N2C3)CC1 (stereo partly specified) | i
CCOc1cc(=O)n2c(c1C(=O)NCCCN1CCCc3ccccc31)CCCCC2 | i
O=c1ccc(-c2cc(-c3cccc4cn[nH]c34)cn3cncc23)c[nH]1 | i
CSc1cccc(NC(=O)c2ccc3c(c2)c(C)c(C)n3Cc2ccc(F)cc2)c1 | 10µM
CSCCCN1CCC(Oc2ccc3ncccc3c2)(C(=O)O)CC1 | i
O=C(NCc1cccc(Cl)c1)c1noc(-c2ccc(F)cc2)n1 | i
CN1CCN(c2ncc(C(=O)O)c(-c3ccccc3)n2)CC1 | i
SMILES | Pf Dd2 growth
Cc1cnc(C(=O)NC2C[C@H]3CC[C@@H](C2)N3C(=O)CC(C)C)cn1 (stereo partly specified) | i
O=C(CCc1cnccn1)N1CCOC(CCCc2ccccc2)C1 (stereo unspecified) | i
CC(C)n1cnnc1CNC(=O)[C@H]1CNC[C@H](C(=O)N2CCOCC2)C1 | i
COC(=O)c1ccc2nc(C[C@@H]3C[C@@H](C(C)C)[C@H](CNC4CCOCC4)C=C3C)[nH]c2c1 | i
Cn1ncc(N2CCCC(CC(=O)Nc3ccccc3F)C2)cc1=O (stereo unspecified) | i
COc1ccccc1CNC(=O)c1ccc(CSc2nc3ccncc3n2Cc2cccc(F)c2)cc1 | 3.5µM
CN(C)[S+](=O)([O-])c1ccc2c(c1)OCCN(Cc1ccncc1F)C2 | i
Cc1ccc2c(n1)N(C)[C@H](CO)CCN(Cc1cn(C)c3ccccc13)C2 | 11.2µM
Cc1noc(C2CC3(CCN(C(=O)c4nccn4C)CC3)CN2C)n1 (stereo unspecified) | i
CNC(=O)N1CCC(C2CCN(C(=O)CCCc3ccccc3)C2)CC1 (stereo unspecified) | i
Cc1ccc2[nH]c(=O)c(CCC(=O)O)cc2c1 | i
CC(=O)C1=C(c2ccc(Cl)c(Cl)c2)N(C(C)=O)n2c(C)nnc2S1 | 2.82µM
COc1cccc(OC)c1-c1nc(C)c(C)cc1C(N)=O | i
Cc1ccc(-n2ncc(C(=O)N3CCC(c4ccccc4)C3)c2C2CCN(C(=O)OC(C)(C)C)CC2)cc1 (stereo unspecified) | 11.2µM
C#CCNC(=O)C[C@@H]1C[C@@H](C(C)C)[C@H](CNC(=O)NC2CCCCC2)C=C1C | i
CCOc1ccc(CCNC(=O)c2ccc(-n3c(C)cc4c3CCC(C)C4)cc2)cc1OCC (stereo unspecified) | 8.91µM
Cc1nnc(N2CCN(C(=O)NCCC(C)C)CC2)c2nn(-c3ccc(Cl)cc3)c(C)c12 | i
Cc1ccc(-n2c(C3CCN(C(=O)c4cccc(C)c4)CC3)n[nH]c2=O)cc1 | i
COc1ccc(CC(=O)N2CCC(c3n[nH]c(=O)n3Cc3ccc(OC)cc3)CC2)cc1 | 13µM
Cn1c(CN2CCN(c3cnccn3)CC2)nnc1C1CC(N)C1 (stereo unspecified) | i
CC(=O)NC1(C)CCN(Cc2ccc(-c3ccccc3OCc3ccccc3)cc2)C1 (stereo unspecified) | 12.6µM
Cc1ccc(N2CC(c3noc(C4(c5ccccc5)CC4)n3)CC2=O)cc1 (stereo unspecified) | i
